# Source: PubChem BioAssay
# Results filed as inconclusive are left out. Calls of active or inactive are those of the source.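 How the source made its calls, unless noted: active means normalized viability below 100% at a tested concentration; inactive means the rest.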
# Columns and labels:
# [1] = growth inhibition of DIPG glioma cells, dose response, cell-based, SU-DIPG-XVII, MIPE5.0, CellTiter-Glo, qHTS (AID 1347060; cut-off not given, nearly all actives have AC50 up to about 26 µM;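 further: cells exposed to compound for 48 hours before viability readout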); settings: SU-DIPG-XVII viability, CellTiter-Glo ATP luminescence
# [2] = growth inhibition of DIPG glioma cells, dose response, cell-based, JHH-DIPG-1, MIPE4.0, CellTiter-Glo, qHTS (AID 1347062; cut-off not given, nearly all actives have AC50 up to about 27 µM;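 further: cells exposed to compound for two days before readout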); settings: JHH-DIPG-1 viability, CellTiter-Glo ATP luminescence
# [3] = growth inhibition of DIPG glioma cells, dose response, cell-based, SU-DIPG-IV, MIPE4.0, CellTiter-Glo, qHTS (AID 1347063; cut-off not given, nearly all actives have AC50 up to about 30 µM;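 further: compound exposure lasted 48 hours before the viability readout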); settings: SU-DIPG-IV viability, CellTiter-Glo ATP luminescence
# [4] = viability loss in pontine glioma line – cell-based, SU-DIPG-XXV, MIPE5.0, CellTiter-Glo, qHTS, dose response (AID 1347065; cut-off not given, nearly all actives have AC50 up to about 26 µM;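 further: cells exposed to compound for 48 hours before ATP readout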); settings: CellTiter-Glo ATP luminescence
# [5] = JHH-DIPG-1 glioma cell viability, MIPE5.0 library, CellTiter-Glo luminescence, qHTS (AID 1347067; cut-off not given, nearly all actives have AC50 up to about 26 µM;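 further: cells exposed to compound for 48 hours before readout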); settings: JHH-DIPG-1 glioma viability, CellTiter-Glo ATP luminescence
# [6] = SU-DIPG-XXV glioma cell viability, MIPE5.0 library, qHTS (AID 1347068; cut-off not given, nearly all actives have IC50 up to about 30 µM;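 further: cells exposed to compound for 48 hours before viability readout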)
# [7] = modifiers of HSF1 nuclear foci, imaging, Selleck Cancer Library (AID 1347162; in the data active means plate-normalised HSF1 focus index below about 0.46); settings: human cells, at 10 µM; SSMD: measured here: HSF1 foci SSMD mean; cell count: measured here: cell number; plate-normalised HSF1 focus index: stronger effect = lower value
# [8] = ovarian cancer cell viability with rucaparib, profiling panel, oncology-focused library, rucaparib conditional (AID 1508598); settings: patient-derived ovarian cancer cells, CellTiter-Glo viability, 144 h, stronger effect = lower value
smiles,measurement,setting,value
CC(C)C[C@H](NC(=O)CNC(=O)c1cc(Cl)ccc1Cl)B(O)O,AC50,[1],166 nM (active)
same,AC50,[2],166 nM (active)
same,AC50,[3],118 nM (active)
same,AC50,[4],83.3 nM (active)
same,AC50,[5],263 nM (active)
same,IC50,[6],105 nM (active)
same,SSMD,[7],-0.17
same,cell count,[7],6790
same,plate-normalised HSF1 focus index,[7],0.988 (inactive)
same,viability,"[8]; at 0.000305 µM, OCI-C5x cells, with rucaparib 10 µM, 100% = cells with rucaparib alone",111% (inactive)
same,viability,"[8]; at 0.000305 µM, OCI-C5x cells, without rucaparib",132% (inactive)
same,viability,"[8]; at 0.000305 µM, OCI-P5x cells, with rucaparib 20 µM, 100% = cells with rucaparib alone",106% (inactive)
same,viability,"[8]; at 0.000305 µM, OCI-P5x cells, without rucaparib",121% (inactive)
same,viability,"[8]; at 0.00122 µM, OCI-C5x cells, with rucaparib 10 µM, 100% = cells with rucaparib alone",112% (inactive)
same,viability,"[8]; at 0.00122 µM, OCI-C5x cells, without rucaparib",130% (inactive)
same,viability,"[8]; at 0.00122 µM, OCI-P5x cells, with rucaparib 20 µM, 100% = cells with rucaparib alone",106% (inactive)
same,viability,"[8]; at 0.00122 µM, OCI-P5x cells, without rucaparib",111% (inactive)
same,viability,"[8]; at 0.00488 µM, OCI-C5x cells, with rucaparib 10 µM, 100% = cells with rucaparib alone",126% (inactive)
same,viability,"[8]; at 0.00488 µM, OCI-C5x cells, without rucaparib",129% (inactive)
same,viability,"[8]; at 0.00488 µM, OCI-P5x cells, with rucaparib 20 µM, 100% = cells with rucaparib alone",104% (inactive)
same,viability,"[8]; at 0.00488 µM, OCI-P5x cells, without rucaparib",116% (inactive)
same,viability,"[8]; at 0.0195 µM, OCI-C5x cells, with rucaparib 10 µM, 100% = cells with rucaparib alone",122% (inactive)
same,viability,"[8]; at 0.0195 µM, OCI-C5x cells, without rucaparib",128% (inactive)
same,viability,"[8]; at 0.0195 µM, OCI-P5x cells, with rucaparib 20 µM, 100% = cells with rucaparib alone",96.7% (active)
same,viability,"[8]; at 0.0195 µM, OCI-P5x cells, without rucaparib",116% (inactive)
same,viability,"[8]; at 0.0781 µM, OCI-C5x cells, with rucaparib 10 µM, 100% = cells with rucaparib alone",88.7% (active)
same,viability,"[8]; at 0.0781 µM, OCI-C5x cells, without rucaparib",103% (inactive)
same,viability,"[8]; at 0.0781 µM, OCI-P5x cells, with rucaparib 20 µM, 100% = cells with rucaparib alone",101% (inactive)
same,viability,"[8]; at 0.0781 µM, OCI-P5x cells, without rucaparib",80.5% (active)
same,viability,"[8]; at 0.313 µM, OCI-C5x cells, with rucaparib 10 µM, 100% = cells with rucaparib alone",30.3% (active)
same,viability,"[8]; at 0.313 µM, OCI-C5x cells, without rucaparib",22.4% (active)
same,viability,"[8]; at 0.313 µM, OCI-P5x cells, with rucaparib 20 µM, 100% = cells with rucaparib alone",22% (active)
same,viability,"[8]; at 0.313 µM, OCI-P5x cells, without rucaparib",4.33% (active)
same,viability,"[8]; at 1.25 µM, OCI-C5x cells, with rucaparib 10 µM, 100% = cells with rucaparib alone",7.48% (active)
same,viability,"[8]; at 1.25 µM, OCI-C5x cells, without rucaparib",6.01% (active)
same,viability,"[8]; at 1.25 µM, OCI-P5x cells, with rucaparib 20 µM, 100% = cells with rucaparib alone",2.76% (active)
same,viability,"[8]; at 1.25 µM, OCI-P5x cells, without rucaparib",1.33% (active)
same,viability,"[8]; at 5 µM, OCI-C5x cells, with rucaparib 10 µM, 100% = cells with rucaparib alone",1.81% (active)
same,viability,"[8]; at 5 µM, OCI-C5x cells, without rucaparib",1.62% (active)
same,viability,"[8]; at 5 µM, OCI-P5x cells, with rucaparib 20 µM, 100% = cells with rucaparib alone",1.18% (active)
same,viability,"[8]; at 5 µM, OCI-P5x cells, without rucaparib",0.837% (active)
